The target in assay [1] is Lysosomal acid glucosylceramidase (Homo sapiens) (UniProt P04062). Description: Glucocerebrosidase-p2 (AID 348; in the data active = potency below about 10 µM; note: potency is the fitted concentration of half-maximal effect). Particulars: purified GBA, blue fluorogenic substrate, 40 min. In a few lines: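 Compounds titrated from 0.6 nM upwards against 0.2 nM enzyme in pH 5.9 citric acid/KH2PO4, taurocholate, tween-20; blue fluorogenic substrate 80 uM, 40 min room temperature, stopped and read Ex 365/Em 440 for AC50.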
Chain of Lysosomal acid glucosylceramidase (Homo sapiens) (P04062 whole entry, looked up): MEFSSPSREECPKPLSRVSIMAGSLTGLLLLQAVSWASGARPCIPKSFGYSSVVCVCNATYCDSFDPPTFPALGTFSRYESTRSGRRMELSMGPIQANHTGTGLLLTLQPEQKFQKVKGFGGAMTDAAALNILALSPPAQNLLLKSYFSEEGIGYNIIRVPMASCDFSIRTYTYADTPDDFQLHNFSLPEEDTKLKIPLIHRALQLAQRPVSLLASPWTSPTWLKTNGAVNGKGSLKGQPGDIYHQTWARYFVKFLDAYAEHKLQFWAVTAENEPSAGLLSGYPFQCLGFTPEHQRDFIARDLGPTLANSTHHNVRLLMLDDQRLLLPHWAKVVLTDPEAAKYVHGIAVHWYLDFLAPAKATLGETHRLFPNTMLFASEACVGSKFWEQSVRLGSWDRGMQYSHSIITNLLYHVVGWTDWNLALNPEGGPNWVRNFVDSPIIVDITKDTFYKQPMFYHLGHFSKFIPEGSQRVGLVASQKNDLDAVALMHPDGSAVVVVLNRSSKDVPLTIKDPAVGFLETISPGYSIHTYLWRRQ

Assay [2] in a line: AP1 Signaling Pathway (AID 357).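 Note: ME-180 reporter cells stimulated with EGF at its EC50 level; % is set by controls: 0 for no effect and ±100 for the full control effect.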 Particulars: ME-180 AP-1-bla reporter, EGF-induced, beta-lactamase ratio, 5 h; at 7.69 µM (top of the series) unless noted. In a few lines:
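Modulation of EGF-driven AP-1 transcription was assessed with a beta-lactamase reporter in ME-180 cells. Compound and EC50 EGF were co-incubated 5 hours at 37 °C before 2.5-hour CCF4 loading at room temperature and dual-emission reading.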

A short description of assay [3]: NFAT Signaling Pathway (AID 444).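 Note: carbachol stimulus at about its EC50 of 1 µM final; % is set by controls: 0 for no effect and ±100 for the full control effect.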 Particulars: Jurkat NFAT-bla M1, carbachol, beta-lactamase ratio, 5 h; at 7.69 µM (top of the series) unless noted. In a few lines:
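Read-out: CCF4 FRET ratio (460 nm/530 nm) after 1 h RT dye loading, used for %activity and AC50 from titration series. Cells: Jurkat NFAT-β-lactamase/M1 line, treated with compound plus 1 uM carbachol for 5 h, 37 °C.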

Assay [4] in a line: Stat Signaling Pathway (AID 446).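 Note: ME-180 cervical cancer cells given 40 pM IL-6 alongside compound; SIE-controlled beta-lactamase reporter measured as 460/530 nm FRET emission ratio; % is set by controls: 0 for no effect and ±100 for the full control effect.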 Particulars: ME-180 SIE beta-lactamase reporter, IL-6 stimulated, 5 h; at 7.69 µM (top of the series) unless noted. A digest of the protocol:
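Reporter line: ME-180 cervical carcinoma, SIE-beta-lactamase. Treatment: compound with 40 pM IL-6, 5 hrs, 37 C, in low-serum OPTI-MEM with 10 mM HEPES pH 7.3. Detection: 460/530 nm fluorescence.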

The target in assay [5] is Glucocorticoid receptor (Homo sapiens) (UniProt P04150). In words: GR-GFP Redistribution (AID 450;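 active = compounds whose dose series gives a full or clear partial fitted curve of increased nuclear translocation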; note: potency is the fitted concentration of half-maximal effect). Particulars: U2OS GR-GFP nuclear translocation, laser cytometry, 2 h.
Chain of Glucocorticoid receptor (Homo sapiens) (P04150 whole entry, looked up): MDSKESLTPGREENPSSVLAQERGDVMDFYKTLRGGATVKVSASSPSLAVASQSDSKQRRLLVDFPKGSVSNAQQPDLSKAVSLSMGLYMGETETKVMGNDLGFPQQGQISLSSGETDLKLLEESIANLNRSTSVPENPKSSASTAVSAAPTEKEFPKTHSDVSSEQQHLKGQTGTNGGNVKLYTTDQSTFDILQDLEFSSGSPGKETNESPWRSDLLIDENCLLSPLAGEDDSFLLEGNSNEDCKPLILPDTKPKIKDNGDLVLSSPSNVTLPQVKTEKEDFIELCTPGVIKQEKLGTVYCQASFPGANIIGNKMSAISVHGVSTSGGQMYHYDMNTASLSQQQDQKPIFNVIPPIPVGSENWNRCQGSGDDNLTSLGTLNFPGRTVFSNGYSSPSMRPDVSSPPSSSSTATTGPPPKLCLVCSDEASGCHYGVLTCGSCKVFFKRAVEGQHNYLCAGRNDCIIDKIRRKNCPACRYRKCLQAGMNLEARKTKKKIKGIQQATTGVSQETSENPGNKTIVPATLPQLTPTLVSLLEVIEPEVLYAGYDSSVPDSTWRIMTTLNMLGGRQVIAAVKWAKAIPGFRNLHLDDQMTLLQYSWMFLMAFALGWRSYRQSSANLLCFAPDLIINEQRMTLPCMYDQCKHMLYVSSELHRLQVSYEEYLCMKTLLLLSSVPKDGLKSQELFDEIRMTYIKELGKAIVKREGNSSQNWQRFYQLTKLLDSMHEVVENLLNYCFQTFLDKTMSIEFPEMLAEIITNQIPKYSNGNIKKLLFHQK
Assay [6] shares this target. In words: GR-EFC Redistribution (AID 451; calls by dose curve; note: potency is the fitted concentration of half-maximal effect). Particulars: CHO-K1 GR-EFC translocation, beta-gal luminescence, 2 h. In a few lines:
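Translocation of GR-ED fusion to nuclear EA restores b-gal, read by luminescence after 1 h room-temperature detection. Engineered CHO-K1 biosensor cells, 1,000/well, exposed 2 h at 37 C to titrations up to 46 uM final.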

The target in assay [7] is Mitogen-activated protein kinase 10 (Mus musculus) (UniProt Q61831). Description: JNK3 AlphaScreen Assay (AID 530).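 Note: kinase came from lysate of stimulated human HepG2 cells; signal reports phosphorylation of biotinylated GST-cJun 1-79 at Ser73 with 10 µM ATP; % is set by controls: 0 for no effect and ±100 for the full control effect.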 Particulars: JNK3 lysate, c-Jun phosphorylation; series mostly up to 57.1 µM. In a few lines: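 Room-temperature AlphaScreen kinase assay; pre-activated HepG2 lysate as JNK3 source, biotin-GST-cJun(1-79) substrate, 10 uM ATP, compound 15 min preincubation.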
A general note: In Alpha technology, singlet oxygen from a donor bead excites a nearby acceptor bead.

The target in assay [8] is 3',5'-cyclic-AMP phosphodiesterase 4B (Homo sapiens) (UniProt Q07343). In words: qHTS Assay for Inhibitors of PDE-IV (AID 607; active = well fitted activation curve with a large enough effect in the main read-out, with a control signal flat, not every such curve was filed as active; note: % of control where 0% means no effect). Particulars: HEK293 ACTOne CNG channel cells, membrane potential fluorescence; series mostly up to 22.9 µM. A digest of the protocol: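 Cell-based read-out of cAMP via a modified cyclic nucleotide-gated channel and membrane potential dye (535/590 nm) in HEK293 cells expressing PDE4 endogenously. Compounds tested up to 22.9 uM final; 100 uM RO 20-1724 reference.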
Chain of 3',5'-cyclic-AMP phosphodiesterase 4B (Homo sapiens) (Q07343 whole entry, looked up): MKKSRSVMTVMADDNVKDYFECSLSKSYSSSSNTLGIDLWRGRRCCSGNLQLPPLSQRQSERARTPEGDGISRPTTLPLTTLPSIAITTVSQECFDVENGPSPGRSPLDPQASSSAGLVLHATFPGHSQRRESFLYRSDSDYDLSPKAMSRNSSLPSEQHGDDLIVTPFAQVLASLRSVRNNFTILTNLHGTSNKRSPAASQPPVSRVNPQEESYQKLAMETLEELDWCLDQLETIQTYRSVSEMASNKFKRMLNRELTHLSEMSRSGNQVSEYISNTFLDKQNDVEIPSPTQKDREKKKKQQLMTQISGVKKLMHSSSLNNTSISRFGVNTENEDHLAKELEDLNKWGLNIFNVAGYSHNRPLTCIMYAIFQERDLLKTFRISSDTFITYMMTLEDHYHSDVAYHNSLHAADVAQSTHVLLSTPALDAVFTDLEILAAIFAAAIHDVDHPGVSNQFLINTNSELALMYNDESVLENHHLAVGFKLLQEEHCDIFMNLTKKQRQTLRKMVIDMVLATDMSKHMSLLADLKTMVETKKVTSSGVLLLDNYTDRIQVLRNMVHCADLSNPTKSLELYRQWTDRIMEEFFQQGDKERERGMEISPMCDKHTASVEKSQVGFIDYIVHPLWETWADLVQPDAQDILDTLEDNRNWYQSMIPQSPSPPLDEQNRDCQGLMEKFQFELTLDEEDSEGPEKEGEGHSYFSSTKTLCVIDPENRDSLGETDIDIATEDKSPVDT

The target of assay [9] is Cytochrome P450 2D6 (Homo sapiens) (UniProt P10635). In words: qHTS Assay for Inhibitors and Substrates of Cytochrome P450 2D6 (AID 891; active = well fitted curve in the direction sought with a large enough effect; an effect the other way counts as inactive or inconclusive; note: potency is the fitted concentration of half-maximal effect; nearly all actives have a fitted effect of over 60% in size). Particulars: recombinant CYP2D6, luciferin-ME EGE luminescence; series mostly up to 57.1 µM. A digest of the protocol:
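Human CYP2D6 (5 nM) with 30 uM Luciferin-ME EGE (at Km) in 100 mM KPO4, compound preincubated 10 min, then NADPH regeneration system for 60 min at room temperature. Luciferin read by luminescence; normalized to 1.43 uM quinidine.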
(qHTS replaces the single test concentration by a dilution series.)

Assay [10] can be described thus: qHTS Assay for Identification of Small Molecule Agonists for Hypoxia Response Element Signaling Pathway (AID 914; active = well fitted activation curve with a large enough effect in the signal ratio, with a control signal flat, not every such curve was filed as active; the % refers to the signal ratio; note: % of control where 0% means no effect). Particulars: ME-180 (cervical carcinoma) HRE-bla reporter, beta-lactamase ratio, CoCl2, 17 h; activation: stronger effect = higher value. A digest of the protocol:
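HRE-bla ME-180 cells with beta-lactamase reporter under hypoxia response element, compounds with EC50 CoCl2 for 17 hours at 37 C. CCF4 substrate, 460nm/530nm emission ratio gave %Activity; AC50 from titration series.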

The nature of assay [11]: Confirmation and Secondary Assay for Modulators of Hemoglobin Beta Chain Splicing at IVS2 705 locus (AID 930; active = well fitted curve in the direction sought with a large enough effect; an effect the other way counts as inactive or inconclusive; note: % of control where 0% means no effect). Particulars: HeLa EGFP-705 splicing reporter, GFP fluorescence, 48 h; series mostly up to 38.3 µM. In a few lines: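 HeLa cells stably carrying EGFP interrupted by mutant beta-globin intron 2 (IVS2-705) treated 2 days at 37C with compound; 500 nM antisense PNA as control. Correct splicing read as total peak GFP intensity per well by laser-scanning cytometry.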

The nature of assay [12]: qHTS Assay for Lipid Storage Modulators (AID 1519; calls by dose curve). Particulars: Drosophila S3 cells, BODIPY lipid droplet/cell ratio, laser cytometry, cells loaded with oleic acid; for activity change, negative = inhibition: at 57.5 µM (top of the series). In a few lines: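 Cells seeded at 5,000 per well were treated with compounds over a concentration series and loaded with oleic acid (400 uM, as added). Lipid droplet fluorescence (488 nm excitation, 500-530 nm channel) was read by laser-scanning cytometry and normalized to 20 uM Triacsin C.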

Assay [13] can be described thus: Primary qHTS for small molecule stabilizers of the endoplasmic reticulum resident proteome: Secreted ER Calcium Modulated Protein (SERCaMP) assay (AID 1508630; active = well fitted curve in the direction sought with a large enough effect; an effect the other way counts as inactive or inconclusive; note: % is set by controls: 0 for no effect and ±100 for the full control effect). Particulars: SH-SY5Y GLuc-SERCaMP (Gaussia luciferase released on ER calcium loss) secretion, thapsigargin, luminescence; series mostly up to 38.4 µM. A digest of the protocol: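 GLuc-SERCaMP-expressing SH-SY5Y cells, pretreated 16 h with compound, are challenged with thapsigargin to empty ER calcium stores; after 4 h, coelenterazine is added directly to the medium and luminescence is imaged.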

Assay [14] addresses Cytochrome P450 3A4 (Homo sapiens) (UniProt P08684). Description: qHTS Assay for Inhibitors and Substrates of Cytochrome P450 3A4 (AID 884; active = well fitted curve in the direction sought with a large enough effect; an effect the other way counts as inactive or inconclusive; note: potency is the fitted concentration of half-maximal effect; nearly all actives have a fitted effect of over 50% in size). Particulars: recombinant CYP3A4, Luciferin-PPXE luminescence; series mostly up to 57.1 µM. In a few lines: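 20 nM human CYP3A4 with 25 uM Luciferin-PPXE (at KM) in 200 mM KPO4, preincubated 10 min with compound; NADPH regeneration started a 60 min RT reaction. Luciferin detected by luminescence, normalized to 57 uM ketoconazole as full inhibition.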

The target is the same in assay [15]. Description: qHTS Assay for Activators of Cytochrome P450 3A4 (AID 885; active = well fitted curve in the direction sought with a large enough effect; an effect the other way counts as inactive or inconclusive; note: nearly all actives have a fitted effect of over 65% in size). Particulars: recombinant CYP3A4, Luciferin-PPXE luminescence, 60 min; series mostly up to 57.1 µM. In a few lines: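 Signal was normalized against complete inhibition by 57 uM ketoconazole. The reaction used 20nM CYP3A4 with 25uM Luciferin-PPXE, 10-min compound preincubation and a 60-min NADPH-supported step at RT.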

A short description of assay [16]: Confirmation and Secondary Assay for Modulators of Hemoglobin Beta Chain Splicing at IVS2 654 locus (AID 910; active = well fitted curve in the direction sought with a large enough effect; an effect the other way counts as inactive or inconclusive;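 note: HeLa cells stably carrying EGFP split by mutant beta-globin IVS2-654 intron; % of control where 0% means no effect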). Particulars: HeLa EGFP-654 splicing reporter, GFP fluorescence, 48 h; series mostly up to 38.3 µM. A digest of the protocol: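 Readout: per-well total peak green fluorescence (488 nm ex, 500–520 nm em) from objects 5–250 µm, reflecting correct splicing of an EGFP-654 reporter. Compounds were applied for 2 days at 37 °C to overnight-plated HeLa EGFP-654 cells; controls were DMSO and 500 nM IVS2-654 PNA.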

The target in assay [17] is Ubiquitin carboxyl-terminal hydrolase 1 (Homo sapiens) (UniProt O94782). Description: Inhibitors of USP1/UAF1: Pilot qHTS (AID 504865; active = well fitted curve in the direction sought with a large enough effect; an effect the other way counts as inactive or inconclusive;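 note: rhodamine fluorescence freed from ubiquitin-rhodamine substrate followed over time; top concentration of the series differs between compounds; % is set by controls: 0 for no effect and ±100 for the full control effect; nearly all actives have a fitted effect of over 35% in size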). Particulars: purified USP1/UAF1, Ub-rhodamine cleavage fluorescence; series mostly up to 54.9 µM. A digest of the protocol:
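In 50mM HEPES pH 7.8 containing 0.5mM EDTA, 1mM TCEP, 0.1 mg/ml BSA and 0.01% Tween-20, 1nM USP1/UAF1 is exposed to compound for 15 min, then Ub-Rho (150nM final) is added and fluorescence is read over time.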

Where [18] appears, read: measured here: cell count channel max response.
[19] abbreviates: measured here: lipid channel max response.

The structures appear in SMILES notation. Records with an inconclusive call do not appear. The source made the active and inactive calls. Unless noted, calls come from the whole dose curve; as a rule, active = well fitted curve in either direction with a large enough effect (not every such curve was filed as active); inconclusive = small, poorly fitted or top-dose-only effect, or another doubt; inactive = flat fitted curve, though single readings scatter.

The record followed here is PubChem BioAssay (NCATS).

Chain of Cytochrome P450 3A4 (Homo sapiens) (P08684 whole entry, looked up): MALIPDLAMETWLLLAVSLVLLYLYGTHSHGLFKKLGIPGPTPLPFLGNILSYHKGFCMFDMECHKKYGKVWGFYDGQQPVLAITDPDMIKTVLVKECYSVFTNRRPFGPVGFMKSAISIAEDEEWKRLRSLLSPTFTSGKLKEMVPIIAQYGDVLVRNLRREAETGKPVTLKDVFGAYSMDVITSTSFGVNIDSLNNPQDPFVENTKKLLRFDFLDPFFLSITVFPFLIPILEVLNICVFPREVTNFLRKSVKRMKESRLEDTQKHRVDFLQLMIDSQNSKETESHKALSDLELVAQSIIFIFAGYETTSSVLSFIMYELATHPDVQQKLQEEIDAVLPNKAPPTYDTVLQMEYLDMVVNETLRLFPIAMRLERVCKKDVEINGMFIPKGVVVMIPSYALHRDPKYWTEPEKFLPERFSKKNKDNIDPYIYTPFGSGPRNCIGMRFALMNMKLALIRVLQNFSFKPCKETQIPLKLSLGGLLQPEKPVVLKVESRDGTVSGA
Chain of Cytochrome P450 2D6 (Homo sapiens) (P10635 whole entry, looked up): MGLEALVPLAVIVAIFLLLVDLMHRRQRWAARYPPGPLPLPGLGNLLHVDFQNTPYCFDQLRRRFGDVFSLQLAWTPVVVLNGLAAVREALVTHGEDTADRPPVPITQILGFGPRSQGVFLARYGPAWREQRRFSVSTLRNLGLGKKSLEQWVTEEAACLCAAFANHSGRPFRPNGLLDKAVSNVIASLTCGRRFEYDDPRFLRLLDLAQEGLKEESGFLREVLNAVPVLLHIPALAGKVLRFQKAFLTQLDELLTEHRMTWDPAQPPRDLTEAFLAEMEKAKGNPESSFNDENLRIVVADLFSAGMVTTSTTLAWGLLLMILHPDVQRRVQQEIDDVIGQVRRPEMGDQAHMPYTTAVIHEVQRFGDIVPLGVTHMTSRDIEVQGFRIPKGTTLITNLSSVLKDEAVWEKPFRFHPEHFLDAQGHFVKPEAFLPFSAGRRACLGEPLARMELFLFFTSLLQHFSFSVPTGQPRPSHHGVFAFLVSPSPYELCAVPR
Chain of Ubiquitin carboxyl-terminal hydrolase 1 (Homo sapiens) (O94782 whole entry, looked up): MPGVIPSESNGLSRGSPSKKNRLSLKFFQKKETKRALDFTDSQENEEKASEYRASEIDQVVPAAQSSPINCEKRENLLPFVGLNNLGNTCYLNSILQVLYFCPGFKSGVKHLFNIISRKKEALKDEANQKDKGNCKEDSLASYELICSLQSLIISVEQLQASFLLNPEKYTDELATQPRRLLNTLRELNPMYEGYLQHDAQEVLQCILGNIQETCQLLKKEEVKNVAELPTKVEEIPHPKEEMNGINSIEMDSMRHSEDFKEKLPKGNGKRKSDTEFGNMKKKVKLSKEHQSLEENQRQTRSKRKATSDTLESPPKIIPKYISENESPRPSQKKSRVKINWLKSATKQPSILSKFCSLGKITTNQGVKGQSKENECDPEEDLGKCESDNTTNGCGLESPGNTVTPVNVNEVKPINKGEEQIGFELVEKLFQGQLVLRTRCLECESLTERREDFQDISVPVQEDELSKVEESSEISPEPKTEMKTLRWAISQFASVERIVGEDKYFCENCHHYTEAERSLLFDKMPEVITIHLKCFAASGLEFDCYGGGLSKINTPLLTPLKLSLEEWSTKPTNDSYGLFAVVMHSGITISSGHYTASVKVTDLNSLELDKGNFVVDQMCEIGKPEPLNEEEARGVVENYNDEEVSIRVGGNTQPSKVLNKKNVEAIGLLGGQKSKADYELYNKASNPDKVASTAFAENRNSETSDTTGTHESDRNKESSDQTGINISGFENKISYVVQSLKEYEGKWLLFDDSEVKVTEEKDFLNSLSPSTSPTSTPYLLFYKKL

On to `CN(C)Cc1ccccc1-c1cc(N(C)C)ncn1`, for which the Potency was > 11.4 µM (inactive) in [1], > 46 µM (inactive) in assay [5], > 46 µM (inactive) in assay [6] and 1.26 µM (active) in assay [9]. Further, the activity change, negative = inhibition in assay [2] was -1.87% (inactive); in assay [3], -11.7% (inactive); in assay [12], 5.84% (inactive). For the same molecule, in [4], the activity, negative = inhibition is 7.42% (inactive). Besides, the Potency entry in [7] and in assay [8] was “inactive” throughout. In addition, the activation in [10] is 5.79% (inactive). Moreover, the result in assay [11] and in assay [13] was inactive. For the same molecule, the max response is 8.47% in [12] (setting [18]) and 12% in assay [12] (setting [19]).

As for `Cc1cccc(CNc2cc(-c3ccoc3)ncn2)c1`, the Potency in assay [1] is > 11.4 µM (inactive); in assay [5] it was > 46 µM (inactive); in assay [6] it was > 46 µM (inactive); in [14], 7.94 µM (active). Moreover, the activity change, negative = inhibition in [2] was -15.6% (inactive); in assay [3], 12% (inactive); in [12], 5.52% (inactive). Also, the activity, negative = inhibition in assay [4] was -3.91% (inactive). The Potency result in assay [7], in assay [8], in assay [15] and in [16] was “inactive” throughout. Also, the outcome in assay [11] and in [13] was inactive. Moreover, the max response is -1.87% in assay [12] (setting [18]) and 6.63% in [12] (setting [19]).

For the molecule `O=C(Nc1ccccc1)N1CC[C@@]2(CCCN(C(=O)c3csnn3)C2)C1`, the Potency was > 11.4 µM (inactive) in assay [1] and > 46 µM (inactive) in [6]. Besides, the activity change, negative = inhibition in assay [2] is -13.6% (inactive); in [3], 9.61% (inactive); in assay [12], 6.56% (inactive). Besides, the activity, negative = inhibition in [4] was 0.432% (inactive). For the same molecule, the Potency entry in assay [7] and in assay [8] was “inactive” each time. Also, the values for the max response in assay [12] (setting [18]) and in [12] (setting [19]) were -5.15% and 6.65%, respectively. Further, in [13], the outcome was inactive.

Turning to `Cc1ccccc1-c1cncnc1NC1CCNCC1`, the Potency in [1] was > 11.4 µM (inactive); in assay [5], > 46 µM (inactive); in assay [6] it was > 46 µM (inactive). Besides, the activity change, negative = inhibition in assay [2] is 11.7% (inactive); in [3] it was -1.26% (inactive); in assay [12], 3.19% (inactive). Besides, the activity, negative = inhibition in assay [4] was 20.9% (inactive). The Potency result in assay [7], in [8], in assay [15] and in [17] was “inactive” throughout. Also, the molecule was called inactive in assay [11] and in assay [13]. For the same molecule, the max response in [12] (setting [18]) was determined as 12.9%; in assay [12] (setting [19]), 16%.

As for `COCC(=O)N1CCC[C@@]2(CCN(Cc3cc(C(F)(F)F)cc(C(F)(F)F)c3)C2)C1`, the values for the Potency in assay [1] and in assay [6] were > 11.4 µM (inactive) and > 46 µM (inactive), respectively. The activity change, negative = inhibition in [2] is 3.75% (inactive); in [3], 6.67% (inactive); in [12] it was 5.27% (inactive). Also, in assay [4], the activity, negative = inhibition is 9.45% (inactive). Further, the Potency result in assay [7] and in assay [8] was “inactive” each time. Further, the values for the max response in assay [12] (setting [18]) and in assay [12] (setting [19]) were 7.6% and 16.2%, respectively. Moreover, the result in [13] was inactive.

In the case of `Cn1cccc1C(=O)N1CCC[C@@]2(CCN(c3ncccn3)C2)C1`, the Potency was > 11.4 µM (inactive) in assay [1] and > 46 µM (inactive) in assay [6]. Further, the activity change, negative = inhibition was -1.25% (inactive) in assay [2], -9.56% (inactive) in assay [3] and 1.1% (inactive) in [12]. Further, the activity, negative = inhibition in assay [4] is -1.27% (inactive). The Potency result in [7] and in [8] was “inactive” in each case. For the same molecule, the max response in assay [12] (setting [18]) was -6.2%; in [12] (setting [19]), -1.14%. Also, the result in [13] was inactive.
